This is an account of results in PubChem BioAssay AID504796 (The Scripps Research Institute Molecular Screening Center, 2011).

Each structure is given as a SMILES string. Some of the results follow. Values without a mark were called inactive. Activity calls are given as the source filed them. Rule as the data show it: active = activation above about 20%; inactive = the rest.

The nature of the experiment: fluorescence polarization artefacts, biochemical, artefact control for PKA-R2B activator project (AID 504796).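 Also: Cy5 labelled IP20 peptide probe with compound but no PKA protein.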 As to conditions: FP artifact counterscreen, at 11.4 µM, stronger effect = higher value. Background: Fluorescence polarisation rises when a labelled molecule tumbles more slowly, as on binding a larger partner.
As to `O=C(CN(C(=O)CCC(=O)Nc1nccs1)c1ccc(F)cc1)NCc1ccc2c(c1)OCO2`, the activation was -1.45%.
For `COc1cccc(Nc2nnc(SCC(=O)N3CC(C)OC(C)C3)s2)c1` (stereo not drawn), the activation was 1.43%.
Consider `COc1ccc([N+](=O)[O-])cc1C1NN=C(c2cccc3ccccc23)S1` (stereo not drawn), for which the activation is 4.38%.
Turning to `CC(C)(C)c1ccc(C(=O)N2CCC(C(=O)N3CCCCC3)CC2)cc1`, the activation is 4.67%.
For the compound `O=C(CNC(=O)c1ccccc1)NCC(=O)OCC(=O)c1ccccc1`, the activation was 9.84%.
`CC(C)(C)c1nnc(N/N=C/c2ccc(O)cc2)n(N)c1=O`: the activation is 1.05%.
Regarding `CCCC(=O)Nc1ncnc2c1ncn2[C@@H]1O[C@@H]2OP(=O)(O)OC[C@H]2[C@H]1OC(=O)CCC`, the activation is 0.15%.
In the case of `O=C(CCCN1C(=O)c2cccc3cccc(c23)C1=O)N1CCN(Cc2ccc3c(c2)OCO3)CC1`, the activation is 1.66%.
Under `COc1ccc(C/C(C)=N/NC(=O)c2ccncc2)cc1` stands 1.96%; under `COc1ccc(CC(NC(C)=O)C(=O)NC2CCN(C(=O)c3ccc(Cl)cc3)CC2)cc1` (stereo not drawn), 3.95%.
For `O=C(O)C1=C(C(=O)O)C2CCC1C2`, the activation was 5.92%.
Take `N#Cc1ccccc1CN1C(=O)S/C(=C/c2cccn2-c2cccc(C(=O)O)c2)C1=O`: the activation is 19.3% (active).
As for `O=S(=O)(NCCNS(=O)(=O)c1ccccc1)c1ccccc1`, the activation is 4.68%.
